Measured values reported in PubChem BioAssay (NCI).
The panel holds about 79,000 compounds, 15% with a hit somewhere; the sample as a whole holds those more often. The source made the active and inactive calls. Cut-off read from the data, not from the text of the source: active = growth inhibition above about 70%; inactive = the rest.

Experiment: NCI Yeast Anticancer Drug Screen. Data for the mec2-1 strain (AID 157)
Details: S. cerevisiae mec2-1 strain, at 50.0 µM (retest, dose inferred, filed as 5.0), stronger effect = higher value
In short: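 Test agents were screened against the mec2-1 yeast strain, with defined DNA repair or cell cycle alteration. Growth was scored as inhibition against vehicle-only controls.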

SMILES | growth inhibition
CCS(=O)(=O)c1ccc(/C=C/C=N/NC(=S)NCC(C)C)cc1 | -24% (inactive)
CCC(=O)Oc1c(Cl)cc(Cl)c2ccccc12 | -1% (inactive)
COc1cc2c3c(cccc3c1)C(=O)N(CCN(C)C)C2=O | 11% (inactive)
CN(C)c1ccc(C(C#N)=C(C#N)C#N)cc1 | 82% (active)
O=C(CCCN1CCC2(CC1)CC(=O)N(N1CCCCCC1)C2=O)c1ccc(F)cc1 | 41% (inactive)
O=C1C2C(C(=O)N1c1ccc(OCc3ccccc3)cc1)C1c3ccccc3C2C2CCCCN21 (stereo not given) | 19% (inactive)
CCN(CC)CCC(=O)c1ccc(Oc2ccc(F)cc2)cc1 | 87% (active)
O=Nc1c(NO)ccc2nn(-c3ccccc3)nc12 | 99% (active)
CC(=O)SCCC[Si](C)(C)CCCSC(C)=O | 46% (inactive)
O=C(O)C1CCCCC1c1c2ccc(=O)c(O)c-2oc2c(O)c(O)ccc12 (stereo not given) | 80% (active)
Cc1ccc(NN(NC(=O)OC(C)C)C(=O)OC(C)C)cc1 | 5% (inactive)
O=C1c2ccccc2C(=O)c2cc(CBr)ccc21 | 77% (active)
Cc1c(C(Cc2ccccc2N(C)C(=O)/C=C\C(=O)O)c2c[nH]c3ccccc23)c2ccccc2n1C (stereo not given) | 8% (inactive)
CC(C)/C(Cl)=N\OC(=O)Nc1ccc(F)cc1 | 63% (inactive)
O=C1OC(=O)C2CCCC3CCCC1C32 (stereo not given) | 99% (active)
CCOC(=O)C(NC(=O)c1ccccc1)(N1CCN(c2cc3c(cc2F)c(=O)c(C(=O)O)cn3C2CC2)CC1)C(F)(F)F (stereo not given) | -27% (inactive)
COc1ccc(NC(=S)N/N=C(\c2ccccc2)c2ccccn2)cc1 | 75% (active)
C=CCC1=C(C)C(OC(=O)/C=C/c2ccccc2)CC1=O (stereo not given) | -18% (inactive)
NNc1c(F)c(F)cc(F)c1F | 6% (inactive)
COP(=O)(OC)/C(=C\C1=CN(C(c2ccccc2)(c2ccccc2)c2ccccc2)CN1)NC=O | -4% (inactive)
COC(=O)c1cc(-c2ccc(C)cc2)[nH]c(=O)c1C#N | 24% (inactive)

Same assay, conditions: S. cerevisiae mec2-1 strain, at 50.0 µM, stronger effect = higher value

SMILES | growth inhibition
CCOP(=O)(OCC)C(Cc1ccccc1)N=C(c1ccccc1)c1ccccc1 (stereo not given) | 70.5% (active)
CCc1ncnc2cc(OCC3CO3)c(OC)cc12 (stereo not given) | 89.4% (active)
CCOC(=O)[C@H]1Nc2ccccc2C2c3ccccc3CC21 (stereo not given in full) | 91.3% (active)
O=CNc1ccc2c(c1)C(=O)c1ccccc1-2 | 37.7% (inactive)
CCOc1ccc2c(c1)c(CC(=O)O)cn2C | 38.6% (inactive)
OC1CSCCCSCCSCCCSC1 | 20.5% (inactive)
N#Cc1c(N)[nH]c2ccc(Sc3ccccc3)cc12 | 62.8% (inactive)
Cc1ccc(-c2ccc(Nc3c4ccccc4nc4ccccc34)cc2)cn1 | 90.4% (active)
c1ccc2c(c1)NC(NC1Nc3ccccc3N1)N2 | 9.05% (inactive)
OC(COc1cccc2ccccc12)CN1CCOCC1 (stereo not given) | 37% (inactive)
CCC/C(Cl)=N\OC(=O)Nc1ccc(Br)cc1 | 92% (active)
COc1ccc(/C=C2\SC(=S)N(/C=C/c3nc4ccccc4[nH]c3=O)C2=O)cc1OC | 68.1% (inactive)
O=C(NNc1ccnc2cc(Cl)ccc12)/C(=C\c1ccccc1Cl)NC(=O)c1ccccc1 | 39.6% (inactive)
CSC1=NNC(SC)=NN1 | 44.4% (inactive)
Cc1c(C2=C(Br)C(=O)N(C)C2=O)c(=O)n(C)c(=O)n1C | 56.1% (inactive)
NCCNc1ccc(NCCN)c2c1C(=O)c1c(O)ccc(O)c1C2=O | 67.5% (inactive)
Cn1c(=O)c(-c2ccccc2)c(N=[N+]=[N-])c2ccccc21 | 83.8% (active)
CCCCCCCCCCCCCCCCCCOCC(O)COP(=O)(O)OCC1OC(n2cc(F)c(=O)[nH]c2=O)CC1O (stereo not given) | 88.5% (active)
CCS(=O)(=O)c1ccc(/C=C/C=N/NC(=S)NCC(C)C)cc1 | 4.2% (inactive)
CCC(=O)Oc1c(Cl)cc(Cl)c2ccccc12 | -8.5% (inactive)

SMILES | growth inhibition
COc1cc2c3c(cccc3c1)C(=O)N(CCN(C)C)C2=O | -5.45% (inactive)
CN(C)c1ccc(C(C#N)=C(C#N)C#N)cc1 | 89.3% (active)
O=C(CCCN1CCC2(CC1)CC(=O)N(N1CCCCCC1)C2=O)c1ccc(F)cc1 | 45.8% (inactive)
O=C1C2C(C(=O)N1c1ccc(OCc3ccccc3)cc1)C1c3ccccc3C2C2CCCCN21 (stereo not given) | -8.75% (inactive)
CCN(CC)CCC(=O)c1ccc(Oc2ccc(F)cc2)cc1 | 44.5% (inactive)
O=Nc1c(NO)ccc2nn(-c3ccccc3)nc12 | 88.5% (active)
CC(=O)SCCC[Si](C)(C)CCCSC(C)=O | 53.6% (inactive)
O=C(O)C1CCCCC1c1c2ccc(=O)c(O)c-2oc2c(O)c(O)ccc12 (stereo not given) | 82.1% (active)
Cc1ccc(NN(NC(=O)OC(C)C)C(=O)OC(C)C)cc1 | 6.1% (inactive)
O=C1c2ccccc2C(=O)c2cc(CBr)ccc21 | 90% (active)
Cc1c(C(Cc2ccccc2N(C)C(=O)/C=C\C(=O)O)c2c[nH]c3ccccc23)c2ccccc2n1C (stereo not given) | 86.8% (active)
CC(C)/C(Cl)=N\OC(=O)Nc1ccc(F)cc1 | 34% (inactive)
O=C1OC(=O)C2CCCC3CCCC1C32 (stereo not given) | 36.8% (inactive)
CCOC(=O)C(NC(=O)c1ccccc1)(N1CCN(c2cc3c(cc2F)c(=O)c(C(=O)O)cn3C2CC2)CC1)C(F)(F)F (stereo not given) | 3.05% (inactive)
COc1ccc(NC(=S)N/N=C(\c2ccccc2)c2ccccn2)cc1 | 74.7% (active)
C=CCC1=C(C)C(OC(=O)/C=C/c2ccccc2)CC1=O (stereo not given) | 5.6% (inactive)
NNc1c(F)c(F)cc(F)c1F | 33.1% (inactive)
COP(=O)(OC)/C(=C\C1=CN(C(c2ccccc2)(c2ccccc2)c2ccccc2)CN1)NC=O | 98.3% (active)
COC(=O)c1cc(-c2ccc(C)cc2)[nH]c(=O)c1C#N | 56.9% (inactive)
